Pf Dd2 inh: blocks in vitro growth of P. falciparum Dd2; P. falciparum Dd2 growth, SYBR Green, 72 h; Potency, µM (doses to about 28.9 µM), most hits filed as inhibitors; 4.3% of 120,000 active; AID 1347417; active = well fitted inhibition curve with a large enough effect; note: nearly all actives have a fitted effect of over 65% in size
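Readout: SYBR Green fluorescence, 485 nm excitation, 535 nm emission, after ~16 h lysis at 37C. Before that, Dd2-infected red cells (2.5% hematocrit) grew 72 h with compound, 29 uM top final concentration.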
Each line names hits and unclear results; the compound was inactive in the other large screens; ! = not active in a repeat. This is one part of a sample in which hits are shown more often than they occur.

CCc1nnc(NC(=O)C2CC(=O)N(c3n[nH]c4ccccc34)C2)s1 (stereo not drawn)	none
CCOC(=O)c1cnc2c(C(F)(F)F)cccc2c1Nc1cccc(C(=O)OC)c1	Pf Dd2 inh 2.8µM
O=C(O)c1ccc(CN2Cc3[nH]cnc3C[C@H]2c2nc(-c3cccc([N+](=O)[O-])c3)no2)cc1	none
O=C(O)C1(Oc2ccccc2F)CCN(Cc2ccc(CO)o2)CC1	none
Cc1ccc(CN2C[C@@H](CO)[C@H](NC(=O)c3ccccc3)C2)nc1	none
O=C1NC2(CCN(C(=O)c3ccc4c(c3)OCO4)C2)OCc2ccccc21 (stereo not drawn)	none
O=C(Nc1ccc(-c2cccc(F)c2)cc1)C1CCCN(C(=O)c2ccncc2)C1 (stereo not drawn)	Pf Dd2 inh 7.08µM
Cc1ccc(C)c(-c2cc3c(=O)n(CCNC(=O)c4ccc5ccccc5n4)ccn3n2)c1	none
CC1=C[C@@H](CNC(=O)c2ccccc2)[C@H](C(C)C)C[C@H]1Cc1nc2ccc(C)cc2[nH]1	none
O=C(c1ccc2ncccc2c1)N1CC2CC(C1)[C@H]1CCCC(=O)N1C2 (stereo partly drawn)	none
Cc1cc(O)c(C(c2ccccc2)N2CCN(C)CC2)c(=O)n1Cc1ccco1 (stereo not drawn)	none
Cc1ccsc1CN1CCc2nc(N(C)C)[nH]c(=O)c2CC1	none
c1cc(-c2noc([C@@H]3CCCN3C3CCC3)n2)cc(N2CCOCC2)n1	none
C#CCNC(=O)c1nc(-c2cccnc2)c2ccccn12	none
Cc1ccc(NC(=O)CC2CCCN(c3cnn(CC4CC4)c(=O)c3)C2)cc1C (stereo not drawn)	none
Cc1cccc(NC(=O)CSc2ccc(-c3sc(-c4ccccc4)nc3C)nn2)c1C	none
N#Cc1ccc(CN2CCC(c3nc4ccncc4[nH]3)C2)cc1 (stereo not drawn)	Pf Dd2 inh 10µM!
CC(C)c1ccc(CC(=O)N2CCCc3ncc(C(=O)NCCc4ccccc4)cc32)cc1	none
O=C(NCC(F)(F)F)c1nc2sccn2c1Br	none
Cc1cccc(-c2nc(Cn3c(SCc4cccc(C(F)(F)F)c4)nc4ccncc43)c(C)o2)c1	none
CCOc1cc(C(=O)N2CCC(Cc3nc(-c4ccc(F)cc4)no3)CC2)cc(OCC)c1OCC	none
Cc1cn2nnc(C(=O)NC3CCCCCCC3)c2c(=O)[nH]1	Pf Dd2 inh 7.9µM
COc1cc(NC(=O)NC[C@H]2O[C@@H](CO)[C@@H](O)[C@H]2N(C)CCN(C)C)cc(OC)c1	none
O=C(c1ccncc1)N1CCC(Oc2ccccc2-c2nc(-c3ccccc3)no2)C1 (stereo not drawn)	none
Cc1ccc(C(=O)NCC2Cn3cccc3C(=O)N2CC(C)C)cn1 (stereo not drawn)	none
CCc1ccc(NC(=O)CC2C(=O)N(c3ccc(Cl)cc3)C(=O)N2C2CCCC2)cc1 (stereo not drawn)	Pf Dd2 inh 10µM
O=c1cc(-c2cccnc2)nc(-c2ccc(CN3CC[C@@H](O)C3)cc2)[nH]1	none
Cc1ccc(OC2(C(=O)N[C@H]3CCc4ccccc43)CCNCC2)cc1	Pf Dd2 inh 7.9µM
Cc1cccc(CN2CC[C@@H]3OCC(=O)N(Cc4ccc(O)cc4)[C@H]3CC2)c1	none
COc1cccc(OC)c1C(=O)Nc1nc2c(s1)CCc1ccccc1-2	none
COc1ccc(S(=O)(=O)NCC2CCCN(Cc3ccc(-c4ccco4)cc3)C2)cc1 (stereo not drawn)	none
COc1ccc(-c2cc3ccc(O)c(CN4CCC(C)CC4)c3oc2=O)cc1	Pf Dd2 inh 2.2µM
CN1CCCN(CC(=O)N2C[C@H](NS(C)(=O)=O)[C@@H](C3CC3)C2)CC1	none
CCOc1ccccc1CNC(=O)c1ccc2c(c1)sc1nc(-c3cccc(OC)c3)cn12	Pf Dd2 inh 11µM
COc1ccc(-c2cn3c(n2)sc2cc(C(=O)NCCCN4CCN(C)CC4)ccc23)cc1	Pf Dd2 inh 2.5µM
COc1cccc(C(=O)Nc2ccc(NC(=O)c3ccc(C(C)(C)C)cc3)cc2)c1	none
CC(=O)Nc1ccc2nc(SCCOc3ccccc3Cl)sc2c1	none
CCN(C(=O)CSc1nc2ncccc2[nH]1)c1ccc(C(C)C)cc1	none
O=C(c1ccc2c(c1)N(Cc1ccc(F)cc1)CCS2)N1CCN(c2ccccc2)CC1	Pf Dd2 inh 10µM
COCCNC(=O)[C@H]1C[C@H](Oc2ccccc2)CN1Cc1cccc(F)c1	none
Cn1cc(CN2CCCC(C(=O)N3CCOCC3)C2)c(-c2ccc(C3CCCCC3)cc2)n1 (stereo not drawn)	none
O=C(CC[C@H]1NC(=O)c2ccccc2NC1=O)NCCCc1nnc2ccccn12	none
Cc1cc(C)c(S(=O)(=O)NCCn2c(C)cnc2C2CC2)cc1C	Pf Dd2 inh 11µM
CC(C)(C)OC(=O)N1CCC(c2c(C(=O)N3CCOCC3)cnn2-c2ccccc2Cl)CC1	none
O=C(NC1CCN(c2cc(-c3ccc(F)cc3)[nH]n2)CC1)c1cc(F)ccc1Cl	none
CN(C(=O)Cn1cccc1-c1nc(-c2ccc(F)cc2)no1)c1ccccc1	none
CCn1ncc(C(=O)N2C[C@@H](COC)[C@H](c3nc(C4CC4)no3)C2)c1C	none
Cc1ccc(C(=O)N2CCC3(CC2)N=C(c2ccccc2)NO3)cc1	none
O=C1NCc2ccccc2CC12CCCN(Cc1c(Cl)cncc1Cl)C2 (stereo not drawn)	none
CCOc1ccc(C2C=C(c3cccc(OC)c3)Nc3nnnn32)cc1 (stereo not drawn)	none

Source: PubChem BioAssay (National Center for Advancing Translational Sciences (NCATS))
